Some results are limits rather than exact numbers.

These results are taken from paper PMC5540273 (PLoS ONE, 2017).
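Also: kd values determined as follow-up on hits from a single-replicate KINOMEscan panel screen.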

For the first assay, the system named is ICK.
Regarding `O=C(Nc1n[nH]c2nc(-c3nccs3)c(Br)cc12)C1CCCC1` [SB-742609], the Kd worked out at 0.22 µM.
On the same count and under the same terms, then `Cl.NC(=O)c1cccc(Nc2nccc(Nc3ccc(Oc4cccc(Cl)c4)c(Cl)c3)n2)c1` [GW659008], with over 10 µM; and `Cc1cc(N2Cc3ccccc3C2)nc(Nc2ccc(S(=O)(=O)N3CCOCC3)cc2)n1.Cl` [GSK1669917], with over 10 µM.
The same measure, in the same setting: the figure for `CS(=O)(=O)c1ccc(-c2nc3n(c2-c2ccncc2)CCC3)cc1` [SKF-105942] is over 10 µM.

The next assay deals with IRAK3.
Turning to `Cc1ccc(NC(=O)Nc2cccc(Cl)c2)cc1-c1ccc(C(=O)Nc2ccncc2)cc1` [GSK1398468], the Kd was over 10 µM.
Molecule `Cc1ccc(NC(=O)Nc2cc(C(C)(C)C)nn2-c2ccccc2)cc1` [GSK1014915] displayed a Kd of over 10 µM.
Still for that read-out and setting: then `CCn1c(-c2ccccn2)nc2cnccc21` [SB-736398], with 7.5 µM; and `CS(=O)(=O)c1ccc(-c2c(-c3ncn[nH]3)sc(N3CCOCC3)c2C#N)cc1`, with over 10 µM.
On the same count and under the same terms, the figure for `Cc1ccc(NC(=O)Nc2cccc(C(F)(F)F)c2)cc1` [GSK955403] is over 10 µM.

Another assay deals with JAK1(JH2domain-pseudokinase).
For the molecule `COc1ccc2nc(-c3cccc(C)n3)nc(Nc3ccncc3)c2c1` [GSK204919], the Kd was found to be 260 nM.
Same read-out and setting: then `Cc1nnc(-c2ccc3occ(-c4ccc(S(C)=O)cc4)c3c2)[nH]1` (centres unmarked), with 190 nM; and `Cc1cccc(-c2nc(Nc3ccc4[nH]ncc4c3)c3ccccc3n2)n1` [GW857175], with 650 nM.

The next assay relates to JAK2(JH1domain-catalytic).
As to `Cc1cccc(-c2cc(Nc3ccncc3)c3ccccc3n2)n1` [GSK223675], the Kd was over 10000 nM.
Still for that read-out and setting: then `COc1ccc(CNC(=O)NC2CCN(c3ccnc(Nc4cc(OC)c(OC)c(OC)c4)n3)C2)cc1` (centres unmarked) [GSK1379748], with 350 nM.
With `Cl.NC(=O)c1cccc(Nc2nccc(Nc3ccc(Oc4cccc(Cl)c4)c(Cl)c3)n2)c1` [GW659008], the Kd is 400 nM. The Kd values of the last two molecules are within 1.5-fold of each other.
Still for that read-out and setting: then `O=S(=O)(c1ccc(-c2ccnc3[nH]ccc23)cc1)N1CCCC1` [GSK846226], with 360 nM.
Same read-out and setting: then `CSc1nn2c(=O)cc(N3CCOCC3)nc2n1Cc1cccc(C(F)(F)F)c1C` [GSK2363608], with over 10000 nM.

For orientation: Kd means the free concentration of one partner at which half of the binding sites on the other are occupied at equilibrium, for simple one-to-one binding. Higher therefore signals weaker binding.
